Glioma ERSR ind: induces the endoplasmic reticulum stress response in human glioma cells. U87-MG GRP78 promoter luciferase reporter, 16 h. Potency, µM, usual class: activators. 420,000 tested, 0.02% active. AID 602332; active means well fitted activation curve with a large enough effect; inconclusive means small, poorly fitted or top-dose-only effect; inactive means no such curve, though single readings can be large or run the other way; further: series mostly up to about 76 µM; nearly all actives have a fitted effect of over 35% in size
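ERSR induction read as luciferase luminescence (Bright-Glo, 10 min at room temperature) in stably transfected human U87-MG glioma cells exposed to compounds for 16 h, using GRP78 as sensor.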
Akt phos inh: blocks phosphorylation of Akt. Neuro2A IGF-stimulated pAkt S473 HTRF, 20 min; stronger effect = lower value. activity change, % for hits at 50 µM. 360,000 tested, 0.32% active. AID 651550; in the data active means activity change below about -80%; inconclusive means mostly about -51% to -80%
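Single-point screen (50 µM final compound) in Neuro2A cells stimulated 20 min with 6 nM IGF at 37 deg C. After lysis, Ser473-phosphorylated Akt read by HTRF (ex 330 nm, em 615/665 nm) as the 665/615 ratio.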
gsp antagonist: antagonists of gsp mutant (McCune-Albright syndrome); Potency, µM (top dose mostly 76.9 µM), hits mostly inhibitors; gsp-mutant cells, cAMP HTRF, 30 min; 340,000 tested, 0.4% active; calls by dose curve; cell line not stated here;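 further: intracellular cAMP measured with PDE inhibitor Ro 20-1724 present during compound exposure; nearly all actives have a fitted effect of over 65% in size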
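G418-selected cells were plated in DMEM/10% FBS for 16-24 h at 37C, then treated with compounds plus the PDE inhibitor […] (300 uM solution added) for 30 min at 37C. Intracellular cAMP was measured by HTRF after 30 min lysis at room temperature.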
gsp ag: gsp mutant agonism; gsp mutant cells, cAMP HTRF, 30 min; Potency, µM (highest dose often 76.9 µM), hits mostly activators; 340,000 tested, 0.13% active; active means well fitted activation curve with a large enough effect; inconclusive means small, poorly fitted or top-dose-only effect, or another doubt; inactive means no such curve, though single readings can be large or run the other way; cell line not stated here;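 further: phosphodiesterase inhibitor Ro 20-1724 added with compounds to block cAMP breakdown; nearly all actives have a fitted effect of over 60% in size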
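Cells stably selected in G418 were plated at 2000/well, grown 16-24 hr, then given compounds in DMSO with the PDE inhibitor […] (300 uM solution added) for 30 min at 37C; cAMP was read by HTRF.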
hERG WT inh: KCNH2 (human, wildtype) channel inhibition; AID 720551; activity change, % at 1.84 µM; Q12809; 340,000 tested, 0.37% active; U2OS, BacMam KCNH2, thallium flux FluxOr; stronger effect = lower value;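 active means maximum activity change below -70%; inconclusive means maximum activity change between -70% and -50%; inactive means maximum activity change above -50%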
Target sequence (Q12809 whole entry, looked up): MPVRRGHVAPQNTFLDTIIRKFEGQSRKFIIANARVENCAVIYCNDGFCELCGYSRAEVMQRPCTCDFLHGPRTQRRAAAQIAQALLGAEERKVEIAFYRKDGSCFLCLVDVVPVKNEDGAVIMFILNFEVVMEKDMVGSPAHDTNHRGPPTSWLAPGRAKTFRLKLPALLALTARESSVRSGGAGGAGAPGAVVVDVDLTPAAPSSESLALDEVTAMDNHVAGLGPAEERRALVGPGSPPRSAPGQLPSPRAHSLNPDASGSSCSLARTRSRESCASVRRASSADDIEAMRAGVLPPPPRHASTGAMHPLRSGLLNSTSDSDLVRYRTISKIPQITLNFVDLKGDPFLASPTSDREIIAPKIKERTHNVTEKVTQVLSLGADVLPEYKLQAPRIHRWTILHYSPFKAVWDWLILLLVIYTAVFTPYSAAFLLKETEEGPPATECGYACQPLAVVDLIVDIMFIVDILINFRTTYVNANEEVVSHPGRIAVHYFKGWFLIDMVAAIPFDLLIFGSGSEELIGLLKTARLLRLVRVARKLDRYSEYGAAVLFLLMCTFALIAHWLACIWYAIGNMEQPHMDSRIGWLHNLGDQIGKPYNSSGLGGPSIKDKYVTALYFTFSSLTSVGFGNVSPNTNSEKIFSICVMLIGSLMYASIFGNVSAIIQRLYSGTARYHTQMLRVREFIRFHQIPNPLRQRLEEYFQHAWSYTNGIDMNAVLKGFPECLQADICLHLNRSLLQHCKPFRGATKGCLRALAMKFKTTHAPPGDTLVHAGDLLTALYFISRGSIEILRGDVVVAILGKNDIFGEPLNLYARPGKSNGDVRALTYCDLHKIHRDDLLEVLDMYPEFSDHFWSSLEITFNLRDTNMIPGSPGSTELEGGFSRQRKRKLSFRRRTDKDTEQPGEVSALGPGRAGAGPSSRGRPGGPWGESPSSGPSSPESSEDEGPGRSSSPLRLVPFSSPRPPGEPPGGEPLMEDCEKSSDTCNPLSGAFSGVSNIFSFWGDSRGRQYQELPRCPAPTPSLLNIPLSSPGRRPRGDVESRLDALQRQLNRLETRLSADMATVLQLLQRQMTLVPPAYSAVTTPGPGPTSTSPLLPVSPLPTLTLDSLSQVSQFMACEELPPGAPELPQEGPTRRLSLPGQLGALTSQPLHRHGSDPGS
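U2OS cells transduced with wild-type KCNH2 virus are loaded with FluxOr dye for 45 min, and thallium flux is measured in kinetic reads before and after stimulation buffer. Rate constants are normalized to DMSO controls.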
KCNH2 3.1 block: KCNH2 3.1 (human) potassium channel inhibition; U2OS KCNH2 3.1, thallium flux FluxOr; stronger effect = lower value; activity change, % (tested at about 1.8 µM); 340,000 tested, 0.95% active; AID 720553;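 active means maximum activity change below -70%; inconclusive means maximum activity change from -70% to -50%; inactive means maximum activity change above -50%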;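 further: thallium influx rate constant from kinetic fluorescence after stimulation buffer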
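We transduce U2OS cells with the mutant 3.1 virus, culture them overnight, load FluxOr with Red40 quencher for 45 min, then add stimulation buffer and read kinetically for 2 min to derive a normalized rate constant.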
A number is an active result; - = inactive; ? = inconclusive; . = no result given; [ ] = remark or other dose. Only some compounds are listed: those with a hit (about 1.6% of all), similar ones and a draw of the others.

SMILES	Glioma ERSR ind	Akt phos inh	gsp antagonist	gsp ag	hERG WT inh	KCNH2 3.1 block
COc1ccc(NC(=O)CC2C(=O)N(c3ccc(OC)cc3)C(=O)N2C(C)C)cc1 (stereo not given)	-	-	-	-	-	-82.4
Cc1cc(=O)n2nc(N3CCCC3C(=O)Nc3ccc(C(C)C)cc3)sc2n1 (stereo not given)	-	-	-	?	-	-
COc1ccc(-c2csc(NC(=O)Cc3ccccc3F)n2)cc1OC	-	-	?	-[15.4 µM]	-	-
O=C(CNC(=S)N(CCCN1CCOCC1)Cc1cccs1)N1CCOCC1	-	-	-	-[15.4 µM]	-	-
COc1ccc2[nH]c(C)cc2c1	-	.	.	.	.	.
O=C(CN1C(=O)COc2ccc(S(=O)(=O)N3CCCC3)cc21)NC1CC1	-	-	-	-	-83	-
COc1ccc(/C=C/C(=O)NC(=S)Nc2ccc(N3CCN(C(C)=O)CC3)cc2)cc1	-	-	-	-	-174.1	-
CCOC(=O)Cc1nnc(NC(=O)c2ccco2)s1	-	-122%	-[15.4 µM]	-	-	-
O=C(Nc1ccc(N2CCN(C(=O)c3ccc(Cl)cc3)CC2)cc1)c1ccc(Br)o1	-	-	-	-	-	-90
Cc1ccccc1C(=O)N1CCc2c(cnc(C)c2CNC(=O)CN2CCCCC2)C1	-	.	.	.	.	.
N#Cc1ccc(OCC(O)CN2CCN(C(c3ccccc3)c3ccccc3)CC2)cc1 (stereo not given)	-	-	-	?	-84.1	-99.8
CC(=O)C1=C(O)C(=O)N(c2cc(C(C)(C)C)on2)C1c1ccc(Br)cc1 (stereo not given)	-	-	-	?	-	-81.5
COCCn1c(=S)[nH]c2ncccc2c1=O	-	-109%	-	-	-	-
CC(=O)N/C(=C/c1ccccc1)c1ccncc1	-	.	.	.	.	.
COc1cccc(-c2ccnc(-n3ncc(C(=O)NCC(C)(C)CN(C)C)c3C)n2)c1	-	.	.	.	.	.
COC(=O)CC1C(=O)NCCN1C(=O)CN1Cc2ccccc2OC(c2ccccc2)C1 (stereo not given)	-	.	.	.	.	.
O=C(O)CCC1CCCC1	-	.	.	.	.	.
Cc1c(C(=O)NCCN2CCC(c3ccccc3)CC2)cnn1-c1nccc(-c2cccs2)n1	-	.	.	.	.	.
COc1ccc(CN2C(=O)c3cccnc3C2=O)cc1S(=O)(=O)N1CCCCC1	-	-	-	13µM	-	-
Cc1c(CN2CCC(CO)(Cc3ccccc3)CC2)c2ccccc2n1C	-	-	-	?	-	-
OC(COCc1ccco1)CN1CCN(C(c2ccccc2)c2ccccc2)CC1 (stereo not given)	-	-	-	-	-76.2	-104.4
N=c1c2c(-c3ccccc3)c(-c3ccccc3)n(Cc3ccco3)c2ncn1CCCN1CCOCC1	-	-	-	-[15.4 µM]	-	-78
CCN(CC)CCn1c(SCC(=O)Nc2ccc3c(c2)CCC3)nc2ccccc2c1=O	-	-	-	?	-	-87.4
CC[N+](C)(C)c1ccc(/C=C/c2ccnc3ccccc23)cc1	-	.	.	.	.	.
C1=Cc2ccccc2/C1=C\c1cc2c3c(c1)CCCN3CCC2	-	.	.	.	.	.
SMILES	Glioma ERSR ind	Akt phos inh	gsp antagonist	gsp ag	hERG WT inh	KCNH2 3.1 block
O=C(Nc1ccn(CCCN2CCN(Cc3ccc(F)cc3)CC2)c(=O)n1)OCc1ccccc1	-	-	.	-	-	-
COC(=O)c1ccc(Nc2cc(C)nc(-c3ccccc3O)n2)cc1	-	-86%	-	?	-	-
Cc1c(C)c2ccc(OCC(=O)c3ccccc3)cc2oc1=O	-	-	35µM	?	-	-
Cn1c(CCN2CCN(c3ccccn3)CC2)nc2cc(NS(=O)(=O)c3ccccc3)ccc21	-	-	-	-	-	-76
O=C(C1CCCCC1)N1CCN(c2ccnc3cc(Cl)ccc23)CC1	-	-	35µM	-[15.4 µM]	-	-
N#Cc1ccc(-c2ccc(OCC(O)CN3CCCCC3)cc2)cc1 (stereo not given)	-	-	-	-[15.4 µM]	-	-
O=[N+]([O-])c1ccc(C(O)CN2CCN(Cc3ccccc3)CC2)cc1 (stereo not given)	-	-	-	-	-	-70.4
CSc1ccc(S(=O)(=O)NCc2ccc(C)cc2)cc1	-	-	-	-	-	-78.2
COc1ccc(CN2C(=O)c3cccnc3C2=O)cc1S(=O)(=O)N1CCOc2ccccc21	-	.	-	?	-	-
O=C(NCc1ccccc1)N1CCN(c2ccccc2)CC1	-	-	-	-	-	-
CC(OC(=O)c1nc(-c2ccccc2)n(-c2ccccc2)n1)C(=O)Nc1cc(Cl)cc(Cl)c1 (stereo not given)	-	-	-	-	-141.9	-
Cc1c(Cl)cccc1Nc1nc(NCCO)c2ccccc2n1	32µM	-	-	-	-	-
Cc1cnc(SCC2CCCO2)nc1C1CCCN(Cc2cc3c(cc2Cl)OCO3)C1 (stereo not given)	-	.	.	.	.	.
Cc1ccc(NC(=O)c2sc3ccccc3c2Cl)cc1	-	.	.	.	.	.
CC(NC(=O)c1cccnc1)C(c1ccccc1)N1CCN(C)CC1 (stereo not given)	-	-	-	-	-	-77.0
COc1ccc2c(c1)C(c1cccs1)=NNC(c1ccncc1)=N2	-	-	-	-	-	-
CC[C@H]1OC(=O)[C@H](C)[C@@H](O[C@H]2C[C@@](C)(OC)[C@@H](O)[C@H](C)O2)[C@H](C)[C@@H](O[C@@H]2O[C@H](C)C[C@H](N(C)C)[C@H]2O)[C@](C)(O)C[C@H](C)C(=NOCOCCOC)[C@H](C)[C@@H](O)[C@]1(C)O	-	.	.	.	.	.
Cc1cnc(-n2ncc(C(=O)N(C)C3CCOC3)c2C)nc1-c1ccc(F)cc1 (stereo not given)	-	.	.	.	.	.
CCn1c(C)nc2cc(C(=O)NNC(=O)c3ccc(C)cc3)ccc21	-	-	-	-	-	-
CN1CCN(CCOC2Cc3ccccc3Sc3ccc(Cl)cc32)CC1 (stereo not given)	-	-	-	-	?	-91
COc1ccc(C(CCN2CCN(c3ccccc3)CC2)c2c(O)cc(OC)cc2OC)cc1 (stereo not given)	-	-	-	.	.	.
O=C1NC2(CCCc3ccccc32)C(=O)N1Cc1nnc(-c2ccccc2Br)o1 (stereo not given)	-	-	-	-	-	-
Cc1cc2c(c(-c3cnccn3)c1)OC(CNC(=O)c1cc(Cl)ccc1F)C2 (stereo not given)	-	.	.	.	.	.
Cc1ccc(S(=O)(=O)NC2=NCN(CCOC(=O)c3ccccc3)CN2)cc1	-	-	-	-	-	-
COc1ccc(NC(=O)CN(C)S(=O)(=O)c2ccc(C)cc2)c([N+](=O)[O-])c1	-	-	-	-	-122	-

Screens as filed in PubChem.
